The first assay addresses GPKOW. The assay is described as follows: pooled miR-30 sensor sort-seq; sequence = guide strand. Conditions: shRNA.
In the case of TCACTAACAGTCACCACCCGGC, the sensor-assay potency score (higher = more potent) was -0.433.

For the sequence TTCTCTTGGCAGTTGCACCAAA, the sensor-assay potency score (higher = more potent) is -0.529.

With TACATGTTGTCCACAAACCGCA, the sensor-assay potency score (higher = more potent) was -0.382. On the same count and under the same terms, as for TAAATTTTGGTAAATATTGGGT, the figure is -0.472; as for TTCTCTTGCTCCTCATCTGGTC, -0.383. Same read-out and setting: then TCAATTATCATCTTGGTGTTGT, with 0.378; and TACAGAACTGGTACCAGCCTGG, with -0.224; and TTCAATTATCATCTTGGTGTTG, with -0.529. With TCTTCAATTATCATCTTGGTGT, the sensor-assay potency score (higher = more potent) is -0.0614. As to TAGGACATCTTCAATTATCATC, the sensor-assay potency score (higher = more potent) was -1.06. Still for that read-out and setting: as for TTCACTACTTGATTGAAGGTGC, the figure is 0.973; as for TTCTTGTCAAACTCCTGCTGGG, -0.621.

Another assay has as its target GPR109B. The description is as above. Conditions: shRNA.
Turning to TCACCTGTTATCTTCCTCTGGA, the sensor-assay potency score (higher = more potent) is -0.218. Still for that read-out and setting: as for TAGAAAGTCAGCTACTGCCAGG, the figure is -1.14; as for ATAGTAGTCCATCACGAACGGC, -1.03. Sequence TTGGCAATGAAGTCATCTCGGA yielded a sensor-assay potency score (higher = more potent) of -0.164. The sequence TAGTAGTCCATCACGAACGGCA displayed a sensor-assay potency score (higher = more potent) of -0.532. Still for that read-out and setting: as for ATTCTGGATCAGCAACTTCTTC, the figure is -1.51. Same read-out and setting: then TAGGCCAACAGTGATGCCCCAC, with -0.395; and TTGGAATGGTTATTTGAGGTTG, with -0.497. The same measure, in the same setting: then AACATGAAGAGCACCAGCCGGC, with -0.505. In turn, TGCAGTGCCATTCTGGATCAGC gave a sensor-assay potency score (higher = more potent) of -0.994. Still for that read-out and setting: then AAACATGAAGAGCACCAGCCGG, with -1.47.

Sequence TGGCAATGAAGTCATCTCGGAA came in with a sensor-assay potency score (higher = more potent) of -1.54.

For the origin of these results see the OligoGym collection.
Note: reference of the scale not given here.
